Parameters in all cases: scale not given: direction of the effect not stated beside the values
Test [1] deals with Protein translocase subunit SecA (Escherichia coli (strain K12)) (UniProt P10408). Nature of the test: Assay to Identify E. coli SecA ATPase Inhibitors. The test is classed as functional. The conditions noted are these: 30 µM.
The target in test [2] is T1, Ubiquitin-activating enzyme e1, putative (Leishmania donovani (strain BPK282A1)) (UniProt E9BSI1).
T1 sequence (whole entry): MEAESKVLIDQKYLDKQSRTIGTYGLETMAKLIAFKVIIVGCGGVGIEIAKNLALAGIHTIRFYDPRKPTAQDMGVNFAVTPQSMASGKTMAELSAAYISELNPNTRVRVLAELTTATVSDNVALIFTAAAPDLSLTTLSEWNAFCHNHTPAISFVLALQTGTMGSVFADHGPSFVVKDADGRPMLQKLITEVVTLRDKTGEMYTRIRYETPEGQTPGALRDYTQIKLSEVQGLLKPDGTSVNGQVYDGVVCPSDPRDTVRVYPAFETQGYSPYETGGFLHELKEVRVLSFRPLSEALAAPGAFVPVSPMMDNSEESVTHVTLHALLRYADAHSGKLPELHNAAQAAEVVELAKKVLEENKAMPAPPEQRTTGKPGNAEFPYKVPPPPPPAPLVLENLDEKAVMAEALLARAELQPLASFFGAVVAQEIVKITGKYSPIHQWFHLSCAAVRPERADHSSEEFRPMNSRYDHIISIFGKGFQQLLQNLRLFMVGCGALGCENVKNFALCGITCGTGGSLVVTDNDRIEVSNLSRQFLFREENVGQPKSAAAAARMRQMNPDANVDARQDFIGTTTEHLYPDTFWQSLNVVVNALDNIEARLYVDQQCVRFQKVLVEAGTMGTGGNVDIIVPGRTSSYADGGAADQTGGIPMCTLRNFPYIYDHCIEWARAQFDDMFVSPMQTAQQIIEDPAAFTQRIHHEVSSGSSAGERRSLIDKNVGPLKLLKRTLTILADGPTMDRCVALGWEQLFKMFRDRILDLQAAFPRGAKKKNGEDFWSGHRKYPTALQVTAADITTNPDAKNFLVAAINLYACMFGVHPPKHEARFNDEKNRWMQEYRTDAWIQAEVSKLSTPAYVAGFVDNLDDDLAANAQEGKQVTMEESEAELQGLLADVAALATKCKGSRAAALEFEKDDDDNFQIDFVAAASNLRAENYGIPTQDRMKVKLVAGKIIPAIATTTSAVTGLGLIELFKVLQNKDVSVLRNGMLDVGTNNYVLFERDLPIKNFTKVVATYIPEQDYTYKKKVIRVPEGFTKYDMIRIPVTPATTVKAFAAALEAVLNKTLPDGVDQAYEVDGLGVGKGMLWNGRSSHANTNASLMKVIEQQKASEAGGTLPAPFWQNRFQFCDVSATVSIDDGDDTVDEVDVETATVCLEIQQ
Nature of the test: Leishmania donovani Ubiquitin Activating Enzyme (LdE1). Format: functional. The note with it: 30 µM.

Test [3] has as its target AMP-activated protein kinase, AMPK (Homo sapiens) (UniProt P54646+O43741+P54619+Q9UGJ0+Q9Y478+Q13131+Q9UGI9). Description: AMP-dependent Kinase enzyme assay. An in vitro enzyme assay that detects ADP turnover that is directly proportional to AMPK activity. This uses naive AMPK that is activated during the assay with MK-8722. The note with it: 30 µM. Format: functional.

Test [4] concerns the target Sialic acid-binding Ig-like lectin 9 (Homo sapiens) (UniProt Q9Y336). Description: Hs-Siglec9 ALPHAscreen SOP 20170721. The note with it: 10 µM. (In general: In Alpha technology, singlet oxygen from a donor bead excites a nearby acceptor bead.)
Test [5] has as its system Trypanosoma cruzi. Nature of the test: Trypanosoma cruzi phosphomannomutase and mannose-1-phosphate guanylyltransferase assay. The test is classed as functional. The note with it: 10 µM.
Test [6] concerns the target T2, Arginase-2, mitochondrial (Homo sapiens) (UniProt P78540).
T2 sequence (whole entry): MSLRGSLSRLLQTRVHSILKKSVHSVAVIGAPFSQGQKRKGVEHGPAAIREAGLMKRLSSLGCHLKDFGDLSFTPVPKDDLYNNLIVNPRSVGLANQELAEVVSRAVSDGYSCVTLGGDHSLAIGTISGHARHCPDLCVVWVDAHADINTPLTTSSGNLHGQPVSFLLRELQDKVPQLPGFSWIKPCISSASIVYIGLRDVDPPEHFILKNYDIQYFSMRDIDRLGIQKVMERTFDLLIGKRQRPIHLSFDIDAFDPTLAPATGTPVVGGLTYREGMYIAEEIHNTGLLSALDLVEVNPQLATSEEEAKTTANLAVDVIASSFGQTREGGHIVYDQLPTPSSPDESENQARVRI
Nature of the test: in vitro enzyme assay to detect the production of urea directly proportional to the activity of Arginase II. Further: in the data most compounds retested in dose-response had high values. The conditions noted are these: 33.3 µM. Format: functional.

The target in test [7] is T3, Proteasome subunit beta (Trypanosoma cruzi) (UniProt O96673).
T3 sequence (whole entry): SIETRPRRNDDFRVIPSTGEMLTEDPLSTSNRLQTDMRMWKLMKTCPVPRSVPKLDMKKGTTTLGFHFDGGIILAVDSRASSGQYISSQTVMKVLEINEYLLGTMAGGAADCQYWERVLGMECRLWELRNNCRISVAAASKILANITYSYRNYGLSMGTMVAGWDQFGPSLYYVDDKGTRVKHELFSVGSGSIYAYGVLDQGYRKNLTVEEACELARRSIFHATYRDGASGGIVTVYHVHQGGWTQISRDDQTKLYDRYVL
Nature of the test: Trypanosoma cruzi proteasome chymotrypsin-like activity (TcProtChymo) assay. Further: in the data most compounds retested in dose-response had high values. The note with it: 9.37 µM. Format: functional.

The species named for test [8] is Homo sapiens. Description: To identify inhibition of the IFN signalling (Jak-Stat) pathway via expression of an eGFP reporter gene under the control of an IFN-stimulated response element (ISRE) containing MxA promoter. The conditions noted are these: 30 µM. The test is classed as functional. In general terms: A reporter such as luciferase makes a cellular process visible.

Test [9] addresses T4, Tyrosyl-tRNA synthetase, putative (Trypanosoma cruzi (strain CL Brener)) (UniProt Q4DSP6).
T4 sequence (whole entry): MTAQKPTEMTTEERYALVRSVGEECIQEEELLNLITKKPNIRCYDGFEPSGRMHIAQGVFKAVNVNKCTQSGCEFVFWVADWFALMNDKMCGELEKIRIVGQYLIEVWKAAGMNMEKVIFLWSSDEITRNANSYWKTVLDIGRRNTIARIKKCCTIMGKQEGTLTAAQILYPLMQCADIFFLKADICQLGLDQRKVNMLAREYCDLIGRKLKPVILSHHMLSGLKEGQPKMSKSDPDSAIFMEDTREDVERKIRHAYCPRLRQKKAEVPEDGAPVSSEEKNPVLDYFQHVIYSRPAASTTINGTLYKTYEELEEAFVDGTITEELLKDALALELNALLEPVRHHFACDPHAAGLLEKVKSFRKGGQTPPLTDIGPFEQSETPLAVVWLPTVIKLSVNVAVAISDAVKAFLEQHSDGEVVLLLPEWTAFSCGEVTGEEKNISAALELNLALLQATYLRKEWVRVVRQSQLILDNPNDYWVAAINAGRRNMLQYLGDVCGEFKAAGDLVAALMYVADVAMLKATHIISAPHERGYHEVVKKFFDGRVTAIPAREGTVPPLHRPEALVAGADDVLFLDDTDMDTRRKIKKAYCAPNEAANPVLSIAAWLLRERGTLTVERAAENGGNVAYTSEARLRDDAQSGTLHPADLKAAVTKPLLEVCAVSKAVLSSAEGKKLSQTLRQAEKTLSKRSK
Description: Trypanosoma cruzi tyrosyl tRNA synthetase (TcYRS) _High Tyrosine SOP. Further: in the data most compounds retested in dose-response had high values. Format: functional. The conditions noted are these: 30 µM.

The target of test [10] is T4, Tyrosyl-tRNA synthetase, putative (Trypanosoma cruzi (strain CL Brener)). Description: Trypanosoma cruzi tyrosyl tRNA synthetase (TcYRS) SOP. Format: functional. The conditions noted are these: 30 µM.
The target of test [11] is Chromo domain-containing protein 1 (Saccharomyces cerevisiae (strain ATCC 204508 / S288c) (Baker's yeast)) (UniProt P32657). Nature of the test: ScCHD-1 Enzyme Inhibition Assay. Further: in the data most compounds retested in dose-response had high values. The test is classed as functional. The conditions noted are these: 30 µM.
Chain of Chromo domain-containing protein 1 (Saccharomyces cerevisiae (strain ATCC 204508 / S288c) (Baker's yeast)) (P32657 whole entry, the tested form may be a part): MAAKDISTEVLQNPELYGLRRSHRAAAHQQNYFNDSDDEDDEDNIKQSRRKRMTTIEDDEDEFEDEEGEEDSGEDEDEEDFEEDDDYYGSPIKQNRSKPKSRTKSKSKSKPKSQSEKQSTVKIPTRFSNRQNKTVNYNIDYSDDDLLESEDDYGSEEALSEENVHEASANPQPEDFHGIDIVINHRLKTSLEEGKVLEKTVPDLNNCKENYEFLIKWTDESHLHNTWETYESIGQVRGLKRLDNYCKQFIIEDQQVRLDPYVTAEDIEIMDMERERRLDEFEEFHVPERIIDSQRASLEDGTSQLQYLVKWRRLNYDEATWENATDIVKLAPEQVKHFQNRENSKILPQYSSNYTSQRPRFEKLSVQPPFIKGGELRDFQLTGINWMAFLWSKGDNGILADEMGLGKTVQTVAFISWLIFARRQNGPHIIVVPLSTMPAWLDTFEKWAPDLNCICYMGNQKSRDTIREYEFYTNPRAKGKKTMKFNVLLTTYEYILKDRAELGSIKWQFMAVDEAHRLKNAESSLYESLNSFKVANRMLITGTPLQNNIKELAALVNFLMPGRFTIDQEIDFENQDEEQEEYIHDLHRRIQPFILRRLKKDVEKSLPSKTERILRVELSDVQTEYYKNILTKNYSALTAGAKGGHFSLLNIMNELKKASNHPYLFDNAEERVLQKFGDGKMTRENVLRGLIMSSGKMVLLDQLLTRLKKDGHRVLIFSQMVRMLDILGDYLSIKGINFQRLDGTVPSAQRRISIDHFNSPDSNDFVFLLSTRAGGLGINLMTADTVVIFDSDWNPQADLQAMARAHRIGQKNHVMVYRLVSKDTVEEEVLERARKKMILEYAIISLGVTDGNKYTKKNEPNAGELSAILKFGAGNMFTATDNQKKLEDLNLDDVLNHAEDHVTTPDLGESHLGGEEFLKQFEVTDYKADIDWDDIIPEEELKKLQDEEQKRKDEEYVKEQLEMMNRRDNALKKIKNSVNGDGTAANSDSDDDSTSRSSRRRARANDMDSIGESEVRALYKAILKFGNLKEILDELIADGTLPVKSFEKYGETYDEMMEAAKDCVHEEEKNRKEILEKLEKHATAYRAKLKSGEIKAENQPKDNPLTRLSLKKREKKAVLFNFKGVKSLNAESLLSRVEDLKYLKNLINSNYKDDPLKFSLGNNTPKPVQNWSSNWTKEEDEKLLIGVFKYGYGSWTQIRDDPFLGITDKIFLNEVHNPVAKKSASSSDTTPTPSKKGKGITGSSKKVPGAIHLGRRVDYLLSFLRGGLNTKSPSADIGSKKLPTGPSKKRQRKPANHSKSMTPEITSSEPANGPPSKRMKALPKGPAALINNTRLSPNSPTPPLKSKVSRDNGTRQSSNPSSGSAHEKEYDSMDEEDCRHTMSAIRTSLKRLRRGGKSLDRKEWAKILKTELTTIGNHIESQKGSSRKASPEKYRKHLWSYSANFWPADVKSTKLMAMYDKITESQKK

For some of these results: Potency and affinity values are given separately.

Chain of Protein translocase subunit SecA (Escherichia coli (strain K12)) (P10408 whole entry): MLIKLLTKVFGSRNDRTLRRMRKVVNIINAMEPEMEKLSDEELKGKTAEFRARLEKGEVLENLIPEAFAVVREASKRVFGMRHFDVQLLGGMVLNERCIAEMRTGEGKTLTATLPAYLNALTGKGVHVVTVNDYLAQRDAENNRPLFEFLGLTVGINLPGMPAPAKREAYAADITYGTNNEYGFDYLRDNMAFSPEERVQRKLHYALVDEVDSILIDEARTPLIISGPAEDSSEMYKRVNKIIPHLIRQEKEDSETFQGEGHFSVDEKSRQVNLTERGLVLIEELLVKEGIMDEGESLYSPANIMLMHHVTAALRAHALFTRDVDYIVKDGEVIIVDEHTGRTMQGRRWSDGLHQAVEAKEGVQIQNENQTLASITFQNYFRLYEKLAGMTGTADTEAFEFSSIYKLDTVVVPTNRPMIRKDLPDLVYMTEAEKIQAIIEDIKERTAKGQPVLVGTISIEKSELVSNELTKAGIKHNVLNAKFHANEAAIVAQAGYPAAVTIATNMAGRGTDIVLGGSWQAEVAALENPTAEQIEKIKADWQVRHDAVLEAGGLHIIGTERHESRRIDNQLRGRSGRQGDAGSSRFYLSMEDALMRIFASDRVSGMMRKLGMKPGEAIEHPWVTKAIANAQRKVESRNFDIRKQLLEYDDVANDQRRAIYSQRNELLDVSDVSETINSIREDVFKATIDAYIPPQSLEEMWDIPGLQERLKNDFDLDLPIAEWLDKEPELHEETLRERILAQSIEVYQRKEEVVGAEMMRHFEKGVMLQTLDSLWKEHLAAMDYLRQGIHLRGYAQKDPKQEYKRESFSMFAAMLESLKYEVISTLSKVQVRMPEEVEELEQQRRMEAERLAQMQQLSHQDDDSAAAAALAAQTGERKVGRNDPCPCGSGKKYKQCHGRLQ
Chain of Sialic acid-binding Ig-like lectin 9 (Homo sapiens) (Q9Y336 whole entry): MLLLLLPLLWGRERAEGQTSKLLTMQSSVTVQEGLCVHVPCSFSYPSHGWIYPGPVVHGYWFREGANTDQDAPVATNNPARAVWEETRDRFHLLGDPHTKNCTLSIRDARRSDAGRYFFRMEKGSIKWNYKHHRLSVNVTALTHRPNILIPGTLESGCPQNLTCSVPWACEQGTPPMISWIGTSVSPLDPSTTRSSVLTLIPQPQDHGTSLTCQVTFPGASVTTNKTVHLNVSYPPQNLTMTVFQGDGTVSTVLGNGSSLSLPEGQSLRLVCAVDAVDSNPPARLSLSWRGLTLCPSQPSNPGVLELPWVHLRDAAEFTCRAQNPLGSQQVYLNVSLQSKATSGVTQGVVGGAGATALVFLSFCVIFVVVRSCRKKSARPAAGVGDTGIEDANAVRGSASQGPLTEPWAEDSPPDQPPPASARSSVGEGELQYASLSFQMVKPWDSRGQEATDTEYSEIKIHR

As for `Cc1csc2nc3n(c(=O)c12)CCN(C(=O)c1ccncc1)CC3`, the Percent Effect was -6.48% in test [1]; 20.3% in test [2]; 7.17% in test [3]; -3.24% in [4]; 1.78% in test [5]; -2.09% in test [6]. Moreover, the Percent Effect is 9.83% in test [7]; 12.7% in test [8]; 2.15% in [9]; 11.7% in test [10]; -13.5% in test [11].
Take `CN(CC(=O)N1CCN(c2ncccn2)CC1)c1ccc(Cl)cn1`: the Percent Effect in test [1] is 0.47%; in [2] it was 8.11%; in test [3] it was -0.12%; in test [4] it was 10.1%; in test [5] it was 5.79%; in test [6], 14.3%. Also, the Percent Effect was 9.83% in [7]; 16.3% in test [8]; 4.76% in [9]; 14.6% in test [10]; -1.14% in test [11].
Regarding `O=C(CN1C=Nc2ccccc2S1(=O)=O)NCCc1cccs1`, the Percent Effect in test [1] was -6.39%; in [2] it was 13.2%; in test [3], -6.07%; in test [4], 5.67%; in test [5] it was 3.08%; in test [6], 5.04%. The Percent Effect is 9.56% in test [7]; 5.08% in test [8]; 8.37% in test [9]; 25.9% in test [10]; -10.2% in [11].
`Cn1cc(CCNC(=O)CCc2ccc3c(c2)OCO3)cn1`: the Percent Effect in test [1] was -0.341%; in test [2] it was 16.2%; in test [3], 0.891%; in test [4] it was 13.4%; in test [5], -9.75%; in test [6], 3.88%. The Percent Effect in [7] is 13.3%; in test [8] it was 8.13%; in [9], 1.98%; in test [10], 13.4%; in [11], -6.68%.
Take `O=C(NCC1CC1)c1nc(COc2ccc3c(c2)OCO3)no1`: the Percent Effect in test [1] was 0.685%; in test [2], 4%; in [3] it was 1.6%; in test [4] it was -3.59%; in [5] it was -7.07%; in test [6], -5.46%. Also, the Percent Effect in test [7] was 15.5%; in test [8], 7.56%; in test [9], 4.23%; in test [10], 2.56%; in [11], -6.83%.
For the molecule `CCOc1nnc(CN2CCOC(CNc3cccnn3)C2)s1` (stereo unspecified), the Percent Effect was -1.03% in test [1]; 20.8% in test [2]; -24.7% in test [3]; -0.385% in test [4]; 2.43% in test [5]; -3.92% in test [6]. The Percent Effect in test [7] was 11.8%; in test [8], 10.6%; in test [9], 16.5%; in test [10] it was 7.32%; in test [11] it was -11.3%.
With `NC(=O)CN1CC2(CCC1=O)CCN(Cc1cc(F)ccc1Cl)CC2`, the Percent Effect in test [1] was -3.36%; in test [2], 16%; in [3], -3.98%; in test [4], 13.3%; in test [5], 7.5%; in test [6], 5.73%. In addition, the Percent Effect in test [7] is 18%; in [8], 8.19%; in [9], 3.83%; in [10], 18.5%; in [11], -5.6%.
Take `CC(=O)c1cc(CC(=O)NCc2c(F)cccc2F)cs1`: the Percent Effect in [1] is 2.08%; in test [2], 5.41%; in test [3] it was -0.986%; in test [4], 2.88%; in test [5] it was 4.44%; in test [6], 10.5%. Further, the Percent Effect in test [7] is 2.76%; in [8], 17.2%; in [9], 0.529%; in test [10], 7.32%; in test [11], 0.311%.
For `O=C(COCc1ccccc1Cl)N1CCCC(n2cccn2)C1` (stereo unspecified), the Percent Effect in [1] was -4.85%; in [2], 18.2%; in test [3] it was 6.5%; in [4] it was -7.66%; in [5], -1.08%; in test [6] it was 4%. Besides, the Percent Effect in test [7] was 20.4%; in [8] it was 20.2%; in test [9], 2.86%; in [10], 11.8%; in [11] it was -9.25%.
As to `CSCCCN1CCn2nc(CNC(C)=O)cc2C1`, the Percent Effect is -4.2% in test [1]; 0% in [2]; 6.86% in test [3]; 4.06% in test [4]; -7.05% in test [5]; -0.455% in test [6]. Also, the Percent Effect in test [7] was 8.16%; in [8], 27.3%; in [9], -1.07%; in test [10], -2.5%; in [11] it was -4.5%.
For `CCOC(=O)NC(CNC(=O)c1ncccn1)CC(C)C` (stereo unspecified), the Percent Effect in test [1] is -3.7%; in test [2], 8.11%; in test [3], -1.89%; in [4], 31.5%; in [5], 5.96%; in [6] it was 13.7%. Also, the Percent Effect in test [7] is 11.8%; in test [8], -4.96%; in [9], 4.3%; in [10], 13.6%; in [11], -6.28%.

The values are drawn from ChEMBL document CHEMBL3988442, “University of Dundee, Small-Polar-MMV Screening Library” (2021).
